# Screening data from PubChem BioAssay.
# Phagocyt inh – blocks phagocytosis by macrophages; 110,000 compounds, 0.07% hits; J774A.1 macrophage IgG-bead phagocytosis, imaging; inhibition, % at 5 µM; AID 1029;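 active means inhibition above the mean of the plate negative controls plus 5 SD, cut at about 13% in these data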;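 further: phagocytic index as fraction of beads internalized from green versus red external bead signal; plate controls were DMSO negative control for no effect and cytochalasin-D positive control for full effect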
# MRP reversal – MRP-mediated drug resistance reversal. differential viability (reversal), % at 10 µM. 85,000 compounds, 0.04% hits. H69AR cells + 2 uM doxorubicin, CellTiter-Glo, 72 h;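 active means viability drop by adding the cancer drug above about 55%, with treated viability meeting a 40% cutoff, limit read from the data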;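 further: viability without doxorubicin minus viability with 2 µM doxorubicin for each compound; larger differential means the compound sensitizes cells more to doxorubicin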
# MRP-1 activ – activates MRP-1. H69AR cells + doxorubicin, viability rescue, CellTiter-Glo. viability increase, % at 10 µM. 140,000 compounds, 0.61% hits. AID 799;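 active means viability gain under doxorubicin at or above a set limit, the compound median plus 3 SD, cut at about 4.7% in these data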;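 further: MRP-1 overexpressing cells given doxorubicin 25 µM after compound pretreatment; 18-22 h compound pretreatment then 72 h with doxorubicin before readout; 0% = doxorubicin-only wells and 100% = vehicle-treated cells without doxorubicin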
# Numbers without * were called inactive; / = no result given; [ ] = another dose, or the depositor's remark. Most compounds without a hit are left out; they make up all but 0.72% or so of the library.
SMILES,Phagocyt inh,MRP reversal,MRP-1 activ
CCOC(=O)N1C(=O)C2(CCCCC2)N(c2ccccc2Cl)C1=S,2,/,-2
c1ccc(Oc2cc(-n3cccn3)ncn2)cc1,-1,12,1
Brc1ccc(-c2nnc3n2CCCCC3)cc1,0,0,0
CCOC(=O)C1=C(c2ccccc2)ON(C)C1c1ccccc1 (configuration not stated),-2,/,-3
CC(C)/C=N/Nc1nc(-c2ccc(Br)cc2)cs1,0,/,-2
O=C(COC(=O)CCCOc1ccc(Cl)cc1Cl)Nc1cccc(Cl)c1,-4,/,-2
CC(C)Cc1nc2oc3c(N4CCN(C)CC4)ncnc3c2c2c1CCCC2,0,-3,-1
O=C1CNC(=S)N1c1nc(-c2ccccc2)cs1,3,/,4.8*
CCOC(=O)c1ccc(NC(=S)N2CCSC2c2ccc(Br)cc2)cc1 (configuration not stated),/,/,0
COc1ccc(NC(=O)CC2C(=O)N(c3ccc(F)cc3)C(=S)N2NC(=O)c2ccc(Cl)cc2)cc1 (configuration not stated),-3,/,4.8*
COc1ccc(CNC(=O)COC(=O)CCCOc2ccc(Cl)cc2Cl)cc1,-7,/,4.9*
O=C(N/N=C1\CCc2ccccc21)c1ccccc1O,-9,/,0
COc1ccc(NC(=O)CCCC2CCCCC2)cc1S(=O)(=O)N1CCCCC1,/,/,5.7*
CCOC(=O)C(C)(C)Sc1nc2c(cnn2-c2ccc(Cl)cc2)c(=O)[nH]1,163*[fluoresces],-3,-1
COCCCNC(=S)NC1CCCCC1,-3,/,0
Cc1cc(C)nc(N/N=C/c2ccccc2)n1,/,/,1
NS(=O)(=O)c1ccc(NC(=S)Nc2ccc(F)c(F)c2)cc1,-2,/,-1
Cc1cccc(OCc2nnc(SCC(=O)Nc3cccc(C(=O)N4CCOCC4)c3)o2)c1C,2,/,1
CCOc1ccc(NC(=O)N2CCC(n3c(=O)[nH]c4ccccc43)CC2)cc1,0,-16,5.6*
O=C(/C=C/c1ccccc1)NC1CCSC1=O (configuration not stated),/,/,3
CN=c1scc(C)n1/N=C/c1ccc(O)c(O)c1O,0,-21,12*
Cc1ccc(S(=O)(=O)N(C)CCCC(=O)Nc2cccc3ccccc23)cc1,-3,/,-1
CC(C)Oc1ccc(CSC(=N)N)cc1,/,/,7.9*
CC1(C)Cc2c(sc3c2c(=N)n(Cc2ccco2)c(=O)n3CC(=O)Nc2cccc(Cl)c2)CO1,0,4,1
COc1ccc(OC)c(NC(=O)c2cc3ccccc3o2)c1,2,-8,-2
SMILES,Phagocyt inh,MRP reversal,MRP-1 activ
CC(=O)Nc1ccc(N/C=C/C(=O)c2ccco2)cc1,6,1,-2
COc1ccc(/C(C)=N/OC/C(O)=C(\C#N)c2nc3ccccc3[nH]2)cc1,-2,/,-5
CCCN1C(=O)c2cc(C(=O)NCc3cccs3)ccc2C1O (configuration not stated),-1,-4,0
Cn1c(=O)n(C/C=C/c2ccccc2)c(=O)c2c1nc1n2CCCN1c1ccc(F)cc1,0,4,5.3*
CC1CCN(C2=NC(=O)/C(=C/c3cn(-c4ccccc4)nc3-c3cccc(S(=O)(=O)N(C)C)c3)S2)CC1,-1,/,-2
Cc1ccc(S(=O)(=O)NCC(=O)OC(C)C(=O)Nc2ncc(Cl)cc2Cl)cc1 (configuration not stated),/,-23,-1
C=CCn1c(SCC(=O)c2[nH]c(C)c(C(=O)OC)c2C)nc2scc(-c3ccc(OC)c(OC)c3)c2c1=O,-9,/,-6
Cc1c(NC(=O)COC(=O)C(c2ccc(Cl)cc2)C(C)C)c(=O)n(-c2ccccc2)n1C (configuration not stated),1,/,-4
CC(=O)c1ccc(NC(=O)CCCN2C(=O)/C(=C/C(C)=C/c3ccccc3)SC2=S)cc1,-5,/,6.1*
CCC(Sc1nc2c(cnn2-c2ccc(Cl)cc2)c(=O)[nH]1)C(=O)OC (configuration not stated),0,-8,-1
CCOC(=O)c1sc(-c2ccc(F)cc2)cc1NC(=O)Nc1ccccc1OC,-5,/,9.0*
O=C(NCCc1ccc2c(c1)OCCO2)c1cc(F)cc(F)c1,-5,/,4.7*
Cc1ccc(C(=O)Nc2nnc(C)s2)o1,-1,/,9.0*
Cc1cccc(COc2ncnc3nc[nH]c23)c1,-3,/,-2
FC(F)Oc1ccc(/C=N/c2c(-c3ccc(OC(F)F)cc3)nc3n2CCS3)cc1,/,5,-3
Cc1ccccc1NC(=O)c1ccc(-n2cncn2)nc1,0,/,0
CC(C)c1c(Cl)c(O)c(-c2ccccc2)c(=O)n1-c1ccc(F)cc1,-3,/,-2
CCOC(=O)c1cc(-c2ccccc2)sc1NC(=O)C(C)Sc1nnnn1C (configuration not stated),-1,5,4
C=C(Cl)COc1ccc2c(CC)cc(=O)oc2c1,-4,13,2
O=C(Cc1ccccc1)Nc1ccccc1Oc1ccccc1,-3,/,8.1*
